Measurements published in PubChem BioAssay (EPA / NIEHS).
Inconclusive results are not listed. Activity calls are given as the source filed them. How the source made its calls, unless noted: active means hit-call score of the fitted dose curve at least 0.9, where 1 is the maximum; inconclusive means response in the unintended direction; inactive means score below 0.9.

Columns and labels:
[1] = TOX21_p53_BLA_p2_viability: Viability Assessment in the Tox21 HCT-116 p53 Agonism Beta-lactamase Assay, Phase 2 (AID 2283591);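 further: actives lower the ATP signal meaning cytotoxicity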
Procedure, shortened: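 Cytotoxicity readout: CellTiter-Glo ATP luminescence, 30 min at room temperature, after the beta-lactamase read. Cells were HCT116 exposed 16 h at 37C to compounds pin-transferred at 217-fold dilution from DMSO stocks.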

[2] = molecular target: Cellular tumor antigen p53 (Homo sapiens) (UniProt P04637); experiment: TOX21_p53_BLA_p2_ratio: Tox21 HCT-116 p53 Agonism Beta-lactamase Assay, Ratio, Phase 2 (AID 2283592)
Procedure, shortened: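 Plated HCT116 p53-bla cells (4000/well) received compound after 5 h, then 16 h at 37C/5% CO2. CCF4-AM added, 2 h RT. Ratio of 460 to 530 nm emission taken as the p53 reporter signal.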

[3] = TOX21_p53_BLA_p3_viability: Viability Assessment in the Tox21 HCT-116 p53 Agonism Beta-lactamase Assay, Phase 3 (AID 2283593);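 further: cells exposed to compound for 16 h before reading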
Procedure, shortened: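 Cellular ATP was quantified by CellTiter-Glo luminescence, read after 30 min at room temperature. Beforehand, HCT116 cells (4000/well) received compound 5 h post-seeding, 217-fold diluted from DMSO, then incubated 16 h at 37C.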

[4] = molecular target: Cellular tumor antigen p53 (Homo sapiens) (UniProt P04637); experiment: TOX21_p53_BLA_p3_ratio: Tox21 HCT-116 p53 Agonism Beta-lactamase Assay, Ratio, Phase 3 (AID 2283596)
Procedure, shortened: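 Cells were seeded at 4000/well, rested 5 h at 37C, then dosed with DMSO compound solutions (217-fold dilution) for 16 h. CCF4-AM substrate was loaded for 2 h at room temperature, and the 460/530 nm emission ratio was fitted for gain of signal versus DMSO.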

[5] = TOX21_p53_BLA_p4_viability: Viability Assessment in the Tox21 HCT-116 p53 Agonism Beta-lactamase Assay, Phase 4 (AID 2283597);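 further: hits lower the luminescence signal meaning cytotoxicity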
Procedure, shortened: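 Readout: ATP luminescence (CellTiter-Glo), measured 30 min after reagent addition at RT. The reagent followed a 2 h CCF4-AM incubation, and the cells had been exposed to compound for 16 h at 37C.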

[6] = molecular target: Cellular tumor antigen p53 (Homo sapiens) (UniProt P04637); experiment: TOX21_p53_BLA_p5_ratio: Tox21 HCT-116 p53 Agonism Beta-lactamase Assay, Ratio, Phase 5 (AID 2283599)
Procedure, shortened: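 Beta-lactamase reporter ratio (blue 460 nm over green 530 nm, 405 nm excitation) after 2 h CCF4-AM loading, in HCT-116 cells exposed 16 h at 37 C to compounds pinned at 217-fold dilution. Increases relative to DMSO baseline scored.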

[7] = TOX21_p53_BLA_p5_viability: Viability Assessment in the Tox21 HCT-116 p53 Agonism Beta-lactamase Assay, Phase 5 (AID 2283600)
Procedure, shortened: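 Workflow: seed 4000 cells per well, wait 5 h, add compounds (DMSO, 217-fold dilution), incubate 16 h, load CCF4-AM 2 h, add CellTiter-Glo, read luminescence after 30 min.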

[8] = molecular target: Cellular tumor antigen p53 (Homo sapiens) (UniProt P04637); experiment: TOX21_p53_BLA_p4_ratio: Tox21 HCT-116 p53 Agonism Beta-lactamase Assay, Ratio, Phase 4 (AID 2283601)
Procedure, shortened: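 Signal is the blue/green (460nm/530nm) ratio of cleaved versus uncleaved CCF4-AM substrate, read after 2 h substrate loading. Cells were HCT116 carrying the p53-responsive beta-lactamase reporter, dosed 16 h at 37C, 5% CO2; CellTiter-Glo measured in parallel.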

PGR (gene 5241) [9] = molecular target: PGR (gene 5241) (UniProt P06401); experiment: TOX21_PR_BLA_Followup_Agonist_ratio: Tox21 HEK293 Progesterone Receptor (PR) Agonism Beta-lactamase Follow-Up Assay, Ratio (AID 2283933)
Procedure, shortened: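 Read-out: ratio of cleaved (ch2) to uncleaved (ch1) beta-lactamase substrate fluorescence, gain-of-signal relative to DMSO baseline. Cells: PR-UAS-bla HEK293T, 2% charcoal-stripped FBS; compound exposure 16 hr, 37C; substrate 2 hr, RT.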

PGR (gene 5241) [10] = molecular target: PGR (gene 5241) (UniProt P06401); experiment: TOX21_PR_BLA_Followup_Antagonist_ratio: Tox21 HEK293 Progesterone Receptor (PR) Antagonism Beta-lactamase Follow-Up Assay, Ratio (AID 2283934)
Procedure, shortened: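 Read-out: blue/green beta-lactamase FRET ratio (cleaved ch2 over uncleaved ch1), fitted relative to DMSO baseline. Cells: PR-UAS-bla HEK293T, GAL4-UAS reporter, stimulated with 1 nM R5020 final; 16 hr compound exposure, 37C.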

[11] = TOX21_PR_BLA_Followup_Agonist_viability: Viability Assessment in the Tox21 HEK293 Progesterone Receptor (PR) Agonism Beta-lactamase Follow-Up Assay (AID 2283935);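 further: signal loss means lower viability so actives are cytotoxic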
Procedure, shortened: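 Luminescent ATP quantitation (CellTiter-Glo, 30 min, room temperature) in the same wells as the beta-lactamase read, on PR-UAS-bla HEK293T cells exposed to compound for 16 hr at 37C in 2% charcoal-stripped serum.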

[12] = TOX21_PR_BLA_Followup_Antagonist_viability: Viability Assessment in the Tox21 HEK293 Progesterone Receptor (PR) Antagonism Beta-lactamase Follow-Up Assay (AID 2283936);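 further: cells exposed to compound with R5020 agonist for 16 h; hits lower the luminescence signal meaning cytotoxicity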
Procedure, shortened: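 PR-UAS-bla HEK293T cells in medium with 2% charcoal-stripped FBS were treated with compounds plus R5020 for 16 hr at 37C. After the beta-lactamase read, CellTiter-Glo was added to the same wells and luminescence read after 30 min at room temperature.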

PGR (gene 5241) [13] = molecular target: PGR (gene 5241) (UniProt P06401); experiment: TOX21_PR_LUC_Followup_Antagonist: Tox21 HEK293 Progesterone Receptor (PR) Antagonism Luciferase Follow-Up Assay (AID 2283938);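 further: curve fitted upward as signal gain over DMSO baseline despite antagonist label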
Procedure, shortened: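 Cells are grown 5 days in charcoal-stripped-FBS assay medium, plated, left 5 h, then dosed with compound and incubated 16 h. ONE-Glo reagent is added and luminescence read after 30 min.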

[14] = TOX21_PR_LUC_Followup_Antagonist_viability: Viability Assessment in the Tox21 HEK293 Progesterone Receptor (PR) Antagonism Luciferase Follow-Up Assay (AID 2283940)
Procedure, shortened: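 Read-out: CellTiter-Glo ATP luminescence, loss of signal taken as reduced viability. Cells: HEK293-PR-A-luc, 3,000/well, 5 h settling, then 16 h compound exposure at 37C, 0% CO2.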

[15] = TOX21_PR_LUC_Followup_Agonist_viability: Viability Assessment in the Tox21 HEK293 Progesterone Receptor (PR) Agonism Luciferase Follow-Up Assay (AID 2283941);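 further: loss of signal means cytotoxicity so actives lower viability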
Procedure, shortened: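 Cytotoxicity counter-screen: ATP content by CellTiter-Glo luminescence, loss of signal = reduced viability. HEK293-PR-A-luc, 3,000 cells/well, compound exposure 16 h, 37C.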

[16] = molecular target: Thyroid hormone receptor alpha (Rattus norvegicus) + Thyroid hormone receptor beta (Rattus norvegicus) (UniProt P18113+P63059); experiment: TOX21_TR_LUC_GH3_Agonist_Followup: Tox21 GH3 Thyroid Hormone Receptor Agonism Luciferase Follow-Up Assay (AID 2283939)
Procedure, shortened: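 Agonist-mode confirmatory run: 15 concentrations (5 nM to 92 uM final) on GH3 rat pituitary cells, 24 h at 37C/5% CO2, T3 as positive control. Luminescence read with ONE-Glo after 30 min.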

THRA (gene 7067) = THRA (gene 7067) (UniProt P10827); experiment: TOX21_TRA_COA_Agonist_Followup_ratio: Tox21 Thyroid Hormone Receptor alpha Agonism through Coactivator Recruitment Follow-Up Assay, Ratio (AID 2283948; active means hit-call score of the fitted dose curve at least 0.9, where 1 is the maximum; inactive means score below 0.9)
Procedure, shortened: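 Follow-up specificity assay in which TRα ligand-binding domain, expressed as a GST fusion, recruits a fluorescein-labelled SRC-2 peptide. Energy transfer from a terbium anti-GST antibody gives the acceptor/donor ratio, fitted upward relative to DMSO.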

THRB (gene 7068) [17] = molecular target: THRB (gene 7068) (UniProt P10828); experiment: TOX21_TRB_COA_Agonist_Followup_ratio: Tox21 Thyroid Hormone Receptor beta Agonism through Coactivator Recruitment Follow-Up Assay, Ratio (AID 2283963; active means hit-call score of the fitted dose curve at least 0.9, where 1 is the maximum; inactive means score below 0.9)
Procedure, shortened: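 Agonism is measured as coactivator recruitment in a purified-protein TR-FRET format, using GST-TRβ LBD at 5.0 nM, fluorescein-SRC-2 peptide at 200 nM and Tb-labeled anti-GST antibody at 2 nM. Values are 520:495 nm ratios relative to DMSO (0%) and T3 (100%).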

[18] = molecular target: Retinoic acid receptor RXR-alpha (Homo sapiens) (UniProt P19793); experiment: TOX21_TR_RXR_BLA_Agonist_Followup_ratio: Tox21 Thyroid Hormone Receptor beta Retinoid X Receptor alpha (RXRa) Agonism Beta-lactamase (BLA) Follow-Up Assay, Ratio (AID 2283968)
Procedure, shortened: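 Read-out: blue/green (460:530 nm) FRET ratio from cleaved vs uncleaved CCF4 substrate, fitted for gain of signal relative to DMSO. Cells: HEK293T with RXRa-UAS-bla reporter; 16 h compound exposure, 11 concentrations, triplicate.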

[19] = TOX21_TR_RXR_BLA_Agonist_Followup_viability: Viability Assessment in the Tox21 Thyroid Hormone Receptor beta Retinoid X Receptor alpha (RXRa) Agonism Beta-lactamase (BLA) Follow-Up Assay (AID 2283970)
Procedure, shortened: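 CellTiter-Glo ATP quantitation as viability read-out in RXRa-bla HEK293T cells (2,500/well, charcoal-stripped 2% FBS medium), 16h compound incubation at 37C. Loss of signal versus DMSO taken as cytotoxicity, analyzed by bidirectional curve fitting.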

THRB (gene 7068) [20] = molecular target: THRB (gene 7068) (UniProt P10828); experiment: TOX21_TRB_BLA_Antagonist_Followup_ratio: Tox21 Thyroid Hormone Receptor beta Antagonism Beta-lactamase (BLA) Follow-Up Assay, Ratio (AID 2283958)
Procedure, shortened: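 Read-out: blue/green (460:530 nm) ratio of cleaved to uncleaved CCF4-AM after 2 h at room temperature, fitted against DMSO baseline. HEK293T UAS-bla cells carrying GAL4-human TRβ LBD were exposed 18 h, 37C/5% CO2.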

[21] = TOX21_TRB_BLA_Antagonist_Followup_viability: Viability Assessment in the Tox21 Thyroid Hormone Receptor beta Antagonism Beta-lactamase (BLA) Follow-Up Assay (AID 2283961)
Procedure, shortened: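 TRβ-bla HEK293T (human TRβ LBD fused to GAL4 DBD), 3,000 cells/well, 2% charcoal-stripped FBS, phenol red-free medium; 18 h compound exposure, 37C; CellTiter-Glo 30 min RT; luminescence, loss-of-signal readout.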

THRB (gene 7068) [22] = molecular target: THRB (gene 7068) (UniProt P10828); experiment: TOX21_TRB_COA_Antagonist_Followup_ratio: Tox21 Thyroid Hormone Receptor beta Antagonism through Coactivator Recruitment Follow-Up Assay, Ratio (AID 2283967)
Procedure, shortened: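 Coactivator recruitment to the GST-tagged TRb ligand-binding domain (5.0 nM) was read as the 520/495 nm TR-FRET ratio, using 200 nM fluorescein SRC-2 peptide and 2 nM terbium anti-GST. Scaled between DMSO and T3 wells; loss of signal fitted.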

[23] = molecular target: Retinoic acid receptor RXR-alpha (Homo sapiens) (UniProt P19793); experiment: TOX21_TR_RXR_BLA_Antagonist_Followup_ratio: Tox21 Thyroid Hormone Receptor beta Retinoid X Receptor alpha (RXRa) Antagonism Beta-lactamase (BLA) Follow-Up Assay, Ratio (AID 2283972)
Procedure, shortened: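 HEK293T RXRa-bla, 2% charcoal-stripped FBS medium, 16 h compound exposure at 37C, qHTS 11 conc x3. CCF4 FRET ratio ch2/ch1 (460:530), DMSO = baseline, loss-of-signal fit.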

[24] = TOX21_TR_RXR_BLA_Antagonist_Followup_viability: Viability Assessment in the Tox21 Thyroid Hormone Receptor beta Retinoid X Receptor alpha (RXRa) Antagonism Beta-lactamase (BLA) Follow-Up Assay (AID 2283979)
Procedure, shortened: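 Follow-up compounds (11 concentrations, triplicate) were incubated 16 h at 37C/5% CO2 with HEK293T RXRa-bla cells seeded at 2,500/well in charcoal-stripped-serum medium. ATP content by CellTiter-Glo luminescence gave viability; curves fitted in both directions against DMSO.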

Measured: AC50

Chain of THRB (gene 7068) (P10828 whole entry, looked up, the tested form may be a part): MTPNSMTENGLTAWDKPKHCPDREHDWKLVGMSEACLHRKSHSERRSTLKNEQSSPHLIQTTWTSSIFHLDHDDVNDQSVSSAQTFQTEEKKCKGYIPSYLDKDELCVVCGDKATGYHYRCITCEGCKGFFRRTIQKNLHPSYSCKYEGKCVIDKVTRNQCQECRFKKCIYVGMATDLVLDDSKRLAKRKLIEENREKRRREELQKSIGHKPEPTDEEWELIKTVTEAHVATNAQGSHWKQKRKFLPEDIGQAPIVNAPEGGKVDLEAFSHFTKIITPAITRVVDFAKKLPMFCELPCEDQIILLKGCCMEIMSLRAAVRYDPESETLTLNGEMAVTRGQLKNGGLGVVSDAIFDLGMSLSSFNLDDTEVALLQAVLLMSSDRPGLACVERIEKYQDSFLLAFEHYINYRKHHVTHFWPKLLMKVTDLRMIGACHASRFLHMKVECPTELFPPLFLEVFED
Chain of Cellular tumor antigen p53 (Homo sapiens) (P04637 whole entry, looked up): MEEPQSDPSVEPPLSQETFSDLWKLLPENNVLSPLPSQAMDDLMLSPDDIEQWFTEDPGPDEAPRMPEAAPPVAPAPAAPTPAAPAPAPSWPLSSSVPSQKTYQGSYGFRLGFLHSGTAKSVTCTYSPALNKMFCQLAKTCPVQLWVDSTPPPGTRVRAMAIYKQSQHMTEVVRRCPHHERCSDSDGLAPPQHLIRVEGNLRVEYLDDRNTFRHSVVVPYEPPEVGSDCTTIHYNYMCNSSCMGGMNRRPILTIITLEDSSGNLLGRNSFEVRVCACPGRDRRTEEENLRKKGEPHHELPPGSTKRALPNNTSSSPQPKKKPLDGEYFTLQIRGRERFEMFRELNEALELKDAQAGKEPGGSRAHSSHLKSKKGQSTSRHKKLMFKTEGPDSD
Chain of PGR (gene 5241) (P06401 whole entry, looked up, the tested form may be a part): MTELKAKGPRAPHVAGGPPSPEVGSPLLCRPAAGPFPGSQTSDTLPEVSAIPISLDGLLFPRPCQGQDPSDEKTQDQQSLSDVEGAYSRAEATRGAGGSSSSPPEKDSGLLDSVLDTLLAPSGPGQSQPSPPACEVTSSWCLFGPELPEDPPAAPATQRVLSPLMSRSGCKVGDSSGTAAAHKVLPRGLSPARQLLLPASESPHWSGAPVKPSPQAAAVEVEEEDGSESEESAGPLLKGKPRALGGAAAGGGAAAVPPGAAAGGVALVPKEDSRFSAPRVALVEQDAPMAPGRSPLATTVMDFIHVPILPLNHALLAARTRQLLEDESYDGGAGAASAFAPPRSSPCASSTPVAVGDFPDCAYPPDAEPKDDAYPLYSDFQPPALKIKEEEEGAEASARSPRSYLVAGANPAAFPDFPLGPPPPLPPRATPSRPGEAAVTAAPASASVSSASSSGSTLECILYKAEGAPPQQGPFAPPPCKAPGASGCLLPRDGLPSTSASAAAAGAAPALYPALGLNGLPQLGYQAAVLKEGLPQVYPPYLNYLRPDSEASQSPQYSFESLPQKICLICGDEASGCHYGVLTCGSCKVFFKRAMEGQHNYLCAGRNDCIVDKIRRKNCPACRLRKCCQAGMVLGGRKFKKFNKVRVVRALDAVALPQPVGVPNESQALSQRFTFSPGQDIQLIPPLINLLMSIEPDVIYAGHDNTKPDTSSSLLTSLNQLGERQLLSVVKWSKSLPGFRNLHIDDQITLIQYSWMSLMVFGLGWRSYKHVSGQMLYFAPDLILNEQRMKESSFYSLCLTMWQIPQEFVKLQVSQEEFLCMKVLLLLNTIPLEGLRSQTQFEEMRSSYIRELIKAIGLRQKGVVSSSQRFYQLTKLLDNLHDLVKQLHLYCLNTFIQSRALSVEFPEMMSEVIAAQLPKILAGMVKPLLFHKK
Chain of Retinoic acid receptor RXR-alpha (Homo sapiens) (P19793 whole entry, looked up): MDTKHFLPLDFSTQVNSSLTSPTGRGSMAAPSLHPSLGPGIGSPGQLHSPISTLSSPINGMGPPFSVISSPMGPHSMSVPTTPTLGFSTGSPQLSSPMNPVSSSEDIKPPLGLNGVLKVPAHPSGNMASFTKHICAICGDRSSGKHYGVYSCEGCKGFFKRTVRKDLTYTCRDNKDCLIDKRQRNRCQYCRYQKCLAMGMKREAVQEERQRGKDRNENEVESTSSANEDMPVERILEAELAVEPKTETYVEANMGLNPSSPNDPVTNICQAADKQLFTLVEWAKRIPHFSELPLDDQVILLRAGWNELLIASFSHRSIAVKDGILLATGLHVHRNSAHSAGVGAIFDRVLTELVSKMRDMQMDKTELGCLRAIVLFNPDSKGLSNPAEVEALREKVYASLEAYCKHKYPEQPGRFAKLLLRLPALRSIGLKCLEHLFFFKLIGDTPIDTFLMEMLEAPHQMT
Chain of Thyroid hormone receptor alpha (Rattus norvegicus) + Thyroid hormone receptor beta (Rattus norvegicus) (P63059 whole entry, looked up): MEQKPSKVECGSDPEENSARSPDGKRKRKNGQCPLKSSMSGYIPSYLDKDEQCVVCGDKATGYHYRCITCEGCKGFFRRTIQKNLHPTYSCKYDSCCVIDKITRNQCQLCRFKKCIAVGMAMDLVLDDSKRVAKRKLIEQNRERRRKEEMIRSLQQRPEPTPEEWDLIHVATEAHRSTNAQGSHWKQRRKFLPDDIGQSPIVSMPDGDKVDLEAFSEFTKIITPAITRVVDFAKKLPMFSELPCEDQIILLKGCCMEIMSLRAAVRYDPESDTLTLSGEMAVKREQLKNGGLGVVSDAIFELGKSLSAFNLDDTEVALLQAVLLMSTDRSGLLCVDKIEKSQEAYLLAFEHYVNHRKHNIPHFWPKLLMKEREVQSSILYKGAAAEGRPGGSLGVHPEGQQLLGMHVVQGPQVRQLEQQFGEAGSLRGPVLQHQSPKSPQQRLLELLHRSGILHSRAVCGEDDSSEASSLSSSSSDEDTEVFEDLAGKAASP
Chain of Thyroid hormone receptor alpha (Rattus norvegicus) + Thyroid hormone receptor beta (Rattus norvegicus) (P18113 whole entry, looked up): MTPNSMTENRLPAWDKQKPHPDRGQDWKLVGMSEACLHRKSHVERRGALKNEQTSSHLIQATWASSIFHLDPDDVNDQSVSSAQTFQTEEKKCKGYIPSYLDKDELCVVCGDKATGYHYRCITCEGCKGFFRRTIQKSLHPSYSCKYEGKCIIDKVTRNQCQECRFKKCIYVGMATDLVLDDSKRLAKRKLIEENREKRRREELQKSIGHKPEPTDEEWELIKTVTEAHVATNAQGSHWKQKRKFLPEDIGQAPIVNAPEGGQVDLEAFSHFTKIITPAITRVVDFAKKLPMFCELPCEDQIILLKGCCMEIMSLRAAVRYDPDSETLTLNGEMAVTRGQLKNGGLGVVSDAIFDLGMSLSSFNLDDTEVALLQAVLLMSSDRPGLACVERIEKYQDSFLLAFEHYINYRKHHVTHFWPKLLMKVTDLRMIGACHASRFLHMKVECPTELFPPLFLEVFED
Chain of THRA (gene 7067) (P10827 whole entry, looked up, the tested form may be a part): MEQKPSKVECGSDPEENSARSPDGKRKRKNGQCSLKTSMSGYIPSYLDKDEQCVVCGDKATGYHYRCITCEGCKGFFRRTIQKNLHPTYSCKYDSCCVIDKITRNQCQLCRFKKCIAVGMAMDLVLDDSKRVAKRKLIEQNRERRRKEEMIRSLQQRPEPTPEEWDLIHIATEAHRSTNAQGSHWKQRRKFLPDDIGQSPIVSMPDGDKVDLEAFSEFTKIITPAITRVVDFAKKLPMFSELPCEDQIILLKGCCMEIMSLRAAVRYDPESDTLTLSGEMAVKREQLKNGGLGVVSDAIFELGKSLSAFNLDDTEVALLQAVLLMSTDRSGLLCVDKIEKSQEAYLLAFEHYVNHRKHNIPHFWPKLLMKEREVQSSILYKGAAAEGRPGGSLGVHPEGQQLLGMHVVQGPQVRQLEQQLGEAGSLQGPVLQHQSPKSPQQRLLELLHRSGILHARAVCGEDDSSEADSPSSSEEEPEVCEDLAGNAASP

COC(=O)C1=C(C)NC(COC(N)=O)=C(C(=O)OC(C)C)C1c1cccc(Cl)c1Cl (stereo unspecified)
active: [2] 33.5 µM | [5] 35.2 µM | [6] 25.5 µM | [8] 28.8 µM | PGR (gene 5241) [9] 23 µM | PGR (gene 5241) [13] 7.88 µM
inactive: [1] | [3] | [4] | [7] | PGR (gene 5241) [10] | [11] | [12] | [14] | [15]

COc1cc(C)c(/C=C/C(C)=C/C=C/C(C)=C/C(=O)O)c(C)c1C
active: [2] 33.4 µM | [6] 36 µM | [16] 0.767 µM | [18] 0.593 µM
inactive: [1] | [3] | [4] | [5] | [7] | [8] | THRA (gene 7067) | THRB (gene 7068) [17] | [19]

CC(C)=CCC1=C(O)c2ccccc2C(=O)C1=O
inactive: [1] | [3] | [5] | [7] | THRB (gene 7068) [20] | [21] | [23] | [24]
active: [2] 1.36 µM | [4] 1.27 µM | [6] 1.74 µM | [8] 2.71 µM | THRB (gene 7068) [22] 31.3 µM
